Screening data: PubChem, several laboratories
Hits are enriched below; roughly 2.9% of the tested compounds scored in any of these assays.
HePTP inhibitor – blocks human HePTP tyrosine phosphatase | P35236 | recombinant HePTP phosphatase activity, OD absorbance | inhibition, % at 20 µM | 110,000 compounds, 0.64% hits | AID 521; in the data active = inhibition above about 50%;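 also: plate controls were vehicle for no effect and reference inhibitor for full effect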
Target sequence (P35236 whole entry, looked up): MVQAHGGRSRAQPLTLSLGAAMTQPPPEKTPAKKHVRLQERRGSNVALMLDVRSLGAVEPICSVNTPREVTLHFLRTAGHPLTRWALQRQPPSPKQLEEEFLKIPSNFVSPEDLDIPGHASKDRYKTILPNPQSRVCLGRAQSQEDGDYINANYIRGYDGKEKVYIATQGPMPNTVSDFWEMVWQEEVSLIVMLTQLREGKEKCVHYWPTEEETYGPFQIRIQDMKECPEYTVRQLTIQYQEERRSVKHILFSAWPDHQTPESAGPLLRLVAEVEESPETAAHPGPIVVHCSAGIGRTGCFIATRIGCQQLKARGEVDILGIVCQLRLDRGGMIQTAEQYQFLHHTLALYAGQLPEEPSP
ERb coact inh – ER-beta (human) coactivator binding inhibition; Q92731; TR-FRET ER-beta LBD / SRC1-Cy5 peptide binding; receptor agonist-loaded with 1 µM estradiol; inhibition, % at 25.6 µM; 86,000 compounds, 1.3% hits; AID 633;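 active = compounds whose percent inhibition of the receptor-coactivator binding signal exceeds about 50% in the single-dose screen, limit read from the data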;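 also: 0% = receptor plus peptide wells without compound and 100% = peptide-only wells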
Smad3 FoxH1 inh – blocks human Smad3 binding to FoxH1 peptide; P84022; TR-FRET Smad3/Dy647-FoxH1 peptide binding, europium anti-His; inhibition, % at 25 µM; 88,000 compounds, 0.29% hits; AID 630;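 active = compounds that reduce the energy-transfer binding signal between the protein and its labelled peptide by more than half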;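 also: 0% = Smad3 plus labelled peptide maximal FRET and 100% = peptide-only background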
ERa coact pot – ER-alpha (human) coactivator binding potentiation; TR-FRET ERalpha-LBD/SRC-Cy5 coactivator binding, 2 h; 100 = basal binding, no effect; P03372; coactivator binding (% of control), % at 25.6 µM; 86,000 compounds, 1.3% hits; in the data active = activity above about 200%;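 also: binding measured in presence of low estradiol as agonist stimulus; 0% = peptide alone without receptor and 100% = receptor with peptide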
Candida biofilm – kills Candida albicans biofilms; C. albicans biofilm + clotrimazole, Alamar Blue; 85,000 compounds, 0.14% hits; inhibition, % at 6 µM;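 active = inhibition above 20%; inactive = inhibition below 20%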;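 also: preformed 24 hr biofilms exposed to compound for 48 hr; 0% = biofilm without compound and 100% = blank killed by clotrimazole plus chlorhexidine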
ERa SRC1 inh – blocks coactivator binding to human estrogen receptor alpha; 86,000 compounds, 1.7% hits; inhibition, % at 25.6 µM; TR-FRET ER-alpha LBD / SRC-1 peptide, estradiol-bound; in the data active = inhibition above about 50%;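 also: 0% = receptor plus peptide control and 100% = peptide only without receptor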
Numbers without * were called inactive; · = not tested or not shown; [ ] = dose if it differs, or a comment.

SMILES	HePTP inhibitor	ERb coact inh	Smad3 FoxH1 inh	ERa coact pot	Candida biofilm	ERa SRC1 inh
O=C(CCSCCC(=O)NCc1ccco1)NCc1ccco1	·	57*[fluorescence artefact?]	10	93	6	59*[fluorescence artefact?]
CC(=O)Nc1ccc(OC(=O)c2ccco2)cc1	·	-13	16	100	7	-10
O=C(O)c1ccc(Cl)c2c1C1C=CCC1C(c1ccccn1)N2 (stereo not drawn)	10	87*[fluorescence artefact?]	13	15	15	65*[fluorescence artefact?]
Brc1cc2c(cc1/C=N/Nc1ccccc1)OCO2	5	·	·	·	·	·
Cc1cc2cc(CN3C(=O)c4ccccc4C3=O)ccc2n1C	·	9	27	300*[fluorescence artefact?]	-1	-3
O=C(COc1ccccc1)Nc1ccc(Cl)c(-c2nc3ncccc3o2)c1	7	44	12	226*[fluorescence artefact?]	4	50*
COc1ccccc1N=c1oc2c(OC)cccc2cc1C(=O)NCc1ccco1	3	10	11	109	4	6
Cc1ccccc1Nc1nnc(SCC(=O)NC(=O)NCc2ccco2)s1	-9	56*[fluorescence artefact?]	5	102	·	75*
COc1ccc(/C=C/C(=O)NCc2ccc(OC)cc2)cc1	3	·	·	·	·	·
CC1(C)C=C(/C=C/c2ccccc2)NC(=O)N1	2	·	·	·	·	·
Cc1c(C(=O)N2CCN(c3ccccn3)CC2)sc2ncnc(N3CCN(c4ccccc4)CC3)c12	2	17	-2	207*[fluorescence artefact?]	5	2
Cc1cc(C(=O)CN2C(=O)NC(Cc3c[nH]c4ccccc34)C2=O)c(C)n1C (stereo not drawn)	8	94*[fluorescence artefact?]	-2	96	·	-8
O=S(=O)(Nc1ccc2c(c1)OCCO2)c1ccc2ccccc2c1	5	·	·	·	·	·
Fc1ccccc1CSc1ncnc2c1oc1ccccc12	6	31	4	213*[fluorescence artefact?]	9	28
COc1ccc2c(c1)-c1c(ssc1=S)C(C)(C)N2C(=O)c1ccc(OC)c(OC)c1	-10	·	·	·	·	·
COc1ccc(Cn2cc3c(-c4ccc(F)cc4)nnc-3c3cc(OC)c(OC)cc32)cc1	·	34	8	262*[fluorescence artefact?]	2	49
Cc1cc(C)n(-c2ccc(C(=O)Nc3nc4ccccc4s3)cc2)n1	2	18	2	208*[fluorescence artefact?]	6	9
COc1ccccc1NC(=O)COC(=O)c1ccc(S(=O)(=O)NCc2ccco2)cc1	3	14	-12	90	5	24
COc1ccc(CNC23CC4CC(CC(C4)C2)C3)cc1Br	-2	·	·	·	·	·
CCSc1nnc(NC(=O)c2ccc(Cl)cc2Cl)s1	-13	·	·	·	·	·
NNC(=O)COc1ccc(Oc2ccccc2)cc1	11	·	·	·	·	·
COCC(=O)N(C)C1(c2nnnn2CCOC(=O)Nc2cccc3ccccc23)CCCC1	10	61*[fluorescence artefact?]	-4	77	-1	19
O=C(NCSc1ccncn1)c1ccccc1	-5	·	·	·	·	·
O=C1NC(=S)S/C1=C/c1ccc(O)c(Br)c1	104*	·	·	·	·	·
CN1CCN(C(=O)c2ccc(C3SCC(=O)N3Cc3ccco3)cc2)CC1 (stereo not drawn)	-2	-3	4	118	3	-2
SMILES	HePTP inhibitor	ERb coact inh	Smad3 FoxH1 inh	ERa coact pot	Candida biofilm	ERa SRC1 inh
CCOC(=O)c1c(NC(=O)CSc2nnc(-c3ccccc3)o2)sc(C(C)=O)c1C	·	-7	6	319*	1	-6
Clc1ccccc1C=NN1CCN(Cc2ccccc2Cl)CC1	5	·	·	·	·	·
O=C(c1cc2ncc(Br)cn2n1)N1CCOCC1	-7	58*	9	36	-1	49
O=C(O)C1Nc2c(cccc2[N+](=O)[O-])C2C=CCC12 (stereo not drawn)	104*	·	·	·	·	·
CC1CCN(C(=O)Nc2cccc(Cl)c2)CC1	6	·	·	·	·	·
COc1ccc(-n2nc3ccc(NC(=O)/C=C\c4ccccc4)cc3n2)cc1	102*	·	·	·	·	·
CCc1cccc(OCCCN2C(=O)NC(C)(C)C2=O)c1	·	-1	0	108	82*	-6
CCSc1nc(O)c(C2OC(=O)c3c2ccc(OC)c3OC)c(=O)n1CC (stereo not drawn)	10	4	84*	101	4	8
O=C(/C=C/c1ccc(Cl)cc1Cl)Nc1nn[nH]n1	87*	·	·	·	·	·
